Measurements reported in PubChem BioAssay.
Values without a mark were called inactive. The source made the active and inactive calls.

test: PSAC antagonists in infected red cells, primary screen, cell-based, P. falciparum Indochina, OD700, 1 h (AID 1154); details: P. falciparum Indochina infected RBC osmotic lysis, higher = more signal, called active from +8 up or from −8 down

| Compound | z-score |
| --- | --- |
| CC1CC/C=C\[C@H]2OC34C=CCN(Cc5ccccc5)C(=O)[C@H]3N(CCCCCO)C(=O)[C@@H]4C2C(=O)O1 (stereo partly specified) | -0.365 |
| COCCOC(=O)N1C(=O)[C@@]2(c3cc(C#CCNC(N)=O)ccc31)[C@H](C(=O)N1CCc3cc(OC)c(OC)cc3C1)[C@H]1C(=O)O[C@H](c3ccccc3)[C@H](c3ccccc3)N1[C@@H]2c1ccc(OCCO)cc1 | 3.93 |
| O=C1OCCC/C=C\[C@H]2OC34C=CCN(Cn5nnc6ccccc65)C(=O)[C@H]3N(CCCCCO)C(=O)[C@@H]4C12 (stereo partly specified) | 2.6 |
| O=C(O)[C@@]1(Cc2ccccc2)N=C(c2ccc(OCCCO)cc2)O[C@H]1c1ccccc1 | 3.67 |
| Cc1ccc(S[C@]2(C(=O)NC3CC3)CC(=O)N(C3CCCCC3)[C@@H]2c2ccc(CO)cc2I)cc1 | 6.07 |
| O=C/C=C/c1ccc2c(c1)OCO2 | -0.448 |
| CC(C)(C)OC(=O)CC[C@@]1(C(=O)O)N=C(c2ccc(OCCCO)cc2)O[C@@H]1c1ccccc1N=[N+]=[N-] | 31.5 (active) |
| COCCOC(=O)N1C(=O)[C@@]2(c3cc(C#CCC(C(=O)OC)C(=O)OC)ccc31)[C@H](C(=O)N1CCN(c3ncccn3)CC1)[C@H]1C(=O)O[C@H](c3ccccc3)[C@H](c3ccccc3)N1[C@@H]2c1ccc(OCCO)cc1 | 17.3 (active) |
| COCCOC(=O)N1C(=O)[C@@]2(c3cc(C#CCC(C(=O)OC)C(=O)OC)ccc31)[C@H](c1ccc(O)cc1)N1[C@H](c3ccccc3)[C@H](c3ccccc3)OC(=O)[C@H]1[C@@H]2C(N)=O | 9.52 (active) |
| C=CCOC(=O)[C@@H]1[C@H]2C(=O)O[C@H](c3ccccc3)[C@H](c3ccccc3)N2[C@H](c2ccc(OCCOC(=O)[C@@H]3C[C@@H]4C(=O)NCC(=O)N4[C@@H]3c3cccc(OCCO)c3)cc2)[C@@]12C(=O)Nc1ccc(I)cc12 | 2.11 |
| C#CCN(C(/C=C/c1ccccc1)CO)C(C(=O)O)c1ccccc1 (stereo unspecified) | 0.175 |
| COC(=O)[C@@]1(Cc2ccc(F)cc2)[C@H]2c3cc(C(=O)N4CCCC4)n(Cc4cccc5ccccc45)c3C[C@H]2CN1C(=O)c1ccccc1 | 3.9 |
| CC(C)CNC(=O)[C@@H]1c2ccccc2C(=O)N(Cc2cc(C(F)(F)F)cc(C(F)(F)F)c2)[C@H]1c1ccc(CO)cc1 | 1.52 |
| COc1cc2c(cc1OC)CN(C(=O)[C@@H]1[C@H]3C(=O)O[C@H](c4ccccc4)[C@H](c4ccccc4)N3[C@H](c3ccccc3OCCO)[C@@]13C(=O)Nc1ccc(C#CCNC(N)=O)cc13)CC2 | 1.14 |
| COC(=O)c1ccc(C(O)C2C=CC3C(=O)N(c4ccccc4)C(=O)C3N2Nc2ccc(C#N)cc2)o1 (stereo unspecified) | 6.87 |
| CC(=O)NCCCC[C@@H]1NC(=O)[C@@H]2C[C@H](C(=O)NCCCCCCNC(=O)CS)[C@H](c3ccc(O)cc3)N2C1=O | 3.73 |
| O=c1cccc(C=Cc2ccccc2)o1 | 2.92 |
| COc1ccc([Si](C)(C)[C@@H]2[C@@H](CC(=O)N3CCC[C@H]3CO)O[C@]3(C(=O)N(C)c4c(Br)cc(C)cc43)[C@H]2C)cc1 | 5.59 |
| CC(C)N1C(=O)[C@@]2(c3ccc([N+](=O)[O-])cc3)CC(=O)N(CC34CC5CC(CC(C5)C3)C4)[C@@H]2c2ccc(CO)cc21 | 0.297 |
| COC(=O)[C@@]1(Cc2ccccc2)N=C(c2ccc(OCCCO)cc2)O[C@H]1c1ccccc1N=[N+]=[N-] | 29.2 (active) |
| N#Cc1ccc(NN2C(C(O)c3ccc([N+](=O)[O-])cc3)C=CC3C(=O)N(c4ccccc4)C(=O)C32)cc1 (stereo unspecified) | 11.9 (active) |
| [N-]=[N+]=Nc1ccccc1[C@@H]1OC(c2ccc(OCCCO)cc2)=N[C@]1(CCS(=O)(=O)c1ccccc1)C(=O)N1CCOCC1 | 30.4 (active) |
| O=C(O)[C@H]1C[C@H]2C(=O)NCC(=O)N2[C@H]1c1ccc(O)cc1 | 2.81 |
| O=c1cccc(CCc2ccccc2)o1 | 1.83 |
| CCN(CC)c1ccc(N2CC=CC34O[C@@H]5C=CCCOC(=O)C5[C@H]3C(=O)N(CCCCCO)[C@@H]4C2=O)cc1 (stereo partly specified) | 2 |
| COCCCNC(=O)[C@@]1(c2ccc([N+](=O)[O-])cc2)CC(=O)N(CC23CC4CC(CC(C4)C2)C3)[C@@H]1c1ccc(CO)cc1 | 4.55 |
